Screening results from PubChem.
Rows were chosen to be rich in hits. Some 6.8% of all compounds tested hit in one or more screens of this group.
C diff HTS = inhibitors of Clostridium difficile growth; Clostridium difficile clinical isolate growth, OD600, 24 h; hits give low values; growth activity, negative = inhibition, % at 16 µg/mL (by protocol); 86,000 tested, 0.25% active; AID 1259249;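 active means mean growth activity at or below -80% and every replicate also at or below -80%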
Pf Dd2 growth = P. falciparum Dd2 growth inhibition. activity change, % at 10 µM. SYBR Green, 72 h; hits give low values. 94,000 tested, 2.3% active. AID 1159554; in the data active means activity change below about -80%
Tcruzi prolif = blocks T. cruzi growth in NIH3T3 culture. T. cruzi beta-gal in NIH3T3, GalScreen luminescence, 90 h. inhibition, % at 8.34 µM. 77,000 tested, 5.9% active. AID 624255;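 active means mean inhibition above about 93%, with at least 55% of replicates each passing it, limit read from the data, passing the limit was not always enough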
Hits are given with their value; 0 = inactive; ? = inconclusive; - = no result given; ! = not active in a repeat.

SMILES | C diff HTS | Pf Dd2 growth | Tcruzi prolif
C[C@H]1CN([C@@H](C)CO)C(=O)c2cc(/C=C/c3ccccc3)cnc2O[C@H]1CN(C)Cc1ccccc1 | 0 | 0 | 0
C[C@H]1CCCCO[C@@H](CN(C)Cc2ccc(C(=O)O)cc2)[C@@H](C)CN([C@@H](C)CO)C(=O)c2cc(NC(=O)c3ccccc3)ccc2O1 | 0 | 0 | 0
Cc1ccccc1S(=O)(=O)N1CCCCN2[C@H](CO)[C@@H](c3ccc(-c4cccnc4)cc3)[C@H]2C1 | 0 | 0 | 0
CCCN1[C@@H]2c3ccc(-c4cccnc4)c(=O)n3C[C@H]1[C@H](CO)[C@H]2C(=O)NC1CCCC1 | 0 | 0 | -
COc1cccc(C#Cc2ccc([C@H]3[C@@H](CO)N(C(=O)C4CCC4)[C@H]3C#N)cc2)c1 | 0 | -85.6 | 0
C[C@@H]1CN([C@@H](C)CO)C(=O)c2cc(NS(=O)(=O)c3ccccc3)ccc2O[C@@H]1CN(C)S(C)(=O)=O | 0 | 0 | 0
C[C@@H]1CN([C@H](C)CO)C(=O)c2cc(NC(=O)c3ccccc3)ccc2O[C@@H](C)CCCCO[C@H]1CN(C)C(=O)Nc1cccc2ccccc12 | 0 | 0 | 0
C[C@H]1CN([C@@H](C)CO)C(=O)c2cccc(NC(=O)C3CC3)c2O[C@H]1CN(C)Cc1ccc(Oc2ccccc2)cc1 | 0 | 0 | 0
N#Cc1ccc(-c2ccc([C@@H]3[C@@H]4CN(S(=O)(=O)c5ccc(-c6ccccc6)cc5)C[C@H]3N4)cc2)cc1 | 0 | 0 | -
COc1cccc(NC(=O)N2C[C@@H](O)COC[C@@H]3O[C@H](CC(=O)NCCCN4CCOCC4)CC[C@H]32)c1 | 0 | 0 | -
C[C@@H]1CCCCO[C@@H](CN(C)C(=O)Nc2ccccc2)[C@@H](C)CN([C@H](C)CO)C(=O)c2cc(NC(=O)NC3CCCCC3)ccc2O1 | - | 0 | 0
COc1cccc(S(=O)(=O)N2C[C@@H]3N[C@H](C2)C3c2ccc(/C=C/c3ccccc3)cc2)c1 (stereo partly drawn) | -94! | 0 | -
C[C@@H]1CN([C@H](C)CO)C(=O)c2cccc(NC(=O)CCCCCC(=O)Nc3ccccc3N)c2O[C@@H]1CN(C)Cc1ccc(Cl)c(Cl)c1 | 0 | -91 | -
C[C@@H]1CCCCO[C@@H](CN(C)S(=O)(=O)c2ccccc2)[C@@H](C)CN([C@@H](C)CO)C(=O)c2cc(NS(=O)(=O)c3ccccc3)ccc2O1 | - | 0 | 0
Cc1noc(C)c1NC(=O)Nc1ccc2c(c1)CC(=O)N([C@@H](C)CO)C[C@@H](C)[C@H](CN(C)C(=O)Nc1ccccc1)O2 | 0 | 0 | 0
C[C@H](CO)N1C[C@H](C)[C@@H](CN(C)S(=O)(=O)c2ccc(C(F)(F)F)cc2)OCc2ccccc2-c2c(n(C)c3ccccc23)C1=O | 0 | -90 | -
O=C(Nc1ccc2c(c1)[C@@H]1C[C@@H](CC(=O)N3CCc4ccccc4C3)O[C@@H](CO)[C@@H]1O2)NC1CCCC1 | 0 | 0 | -
O=C(N[C@@H]1CC[C@H](CCNS(=O)(=O)c2ccccc2Cl)O[C@H]1CO)c1ccccc1 | 0 | 0 | 0
CCCc1cn(CC[C@@H]2CC[C@@H](NS(=O)(=O)c3ccc(-c4ccccc4)cc3)[C@@H](CO)O2)nn1 | 0 | -91.4 | 0
C[C@H]1CCCCO[C@@H](CN(C)C(=O)C2CCCCC2)[C@@H](C)CN([C@@H](C)CO)C(=O)c2cc(NC(=O)NC3CCCCC3)ccc2O1 | 0 | -82 | 0
C[C@@H]1CN([C@H](C)CO)C(=O)c2cc(NC(=O)Nc3cccc4ccccc34)ccc2O[C@@H](C)CCCCO[C@H]1CN(C)S(=O)(=O)c1ccccc1 | 0 | 0 | 0
N#C[C@H]1[C@H](c2ccc(C3=CCCCC3)cc2)[C@@H](CO)N1C(=O)c1ccccn1 | 0 | 0 | 0
C[C@@H]1CCCCO[C@@H](CN(C)C(=O)Nc2ccc(C(F)(F)F)cc2)[C@H](C)CN([C@H](C)CO)C(=O)c2cc(NS(=O)(=O)c3ccc(F)cc3)ccc2O1 | 0 | 0 | 0
CO[C@@H]1CN(C)C(=O)c2cc(NC(=O)C3CCCCC3)ccc2OC[C@H](C)N(C)C[C@@H]1C | - | - | 0
O=C(CN1CCOCC1)N1CCCCN2[C@H](CO)[C@@H](c3ccc(C#Cc4ccccc4)cc3)[C@@H]2C1 | 0 | 0 | 0
OC[C@H]1CC[C@@H]2O[C@H](CCc3ccc(C#CCc4ccccc4)cc3)[C@@H](n3cc(-c4ccccc4)nn3)C[C@@H]2O1 | 0 | ? | -
C[C@@H]1CCCCO[C@@H](CN(C)C(=O)C2CCCCC2)[C@@H](C)CN([C@H](C)CO)C(=O)c2cc(N(C)C)ccc2O1 | 0 | - | 0
COc1ccc(C#Cc2ccc3c(c2)[C@@H]2[C@@H](CCN2C(=O)C2CC2)[C@H](CO)N3)cc1 | 0 | -89.5 | -
O=C(Nc1ccccc1F)N1C[C@@H]2N[C@H](C1)C2c1ccc(/C=C/c2ccccc2)cc1 (stereo partly drawn) | -97! | 0 | -
C[C@@H]1CN([C@H](C)CO)C(=O)c2cccc(NC(=O)Nc3cccc4ccccc34)c2O[C@@H]1CN(C)S(C)(=O)=O | 0 | 0 | 0
